Sampled rows, rich in hits. Any-hit rate of the full collection: about 12%.
FMDV antiviral = foot and mouth disease virus antiviral activity. AID 1159524. 1.2% of 410,000 active. Potency, µM (highest dose often 57.9 µM), inactives show top-dose activity change, negative = inhibition, actives largely listed as inhibitors. FMDV antiviral cell-based qHTS; calls by dose curve; tested in HEK293T cells; further: read-out not given here; potency means the concentration at half of the fitted maximal effect; on the % scale 0 is the no-effect control and ±100 the full control effect; nearly all actives have a fitted effect of over 45% in size
Cycloheximide cs = affects cycloheximide protein synthesis inhibition readout, counter-screen; cell reporter, cycloheximide protein synthesis inhibition counterscreen; max response, %; 12% of 300,000 active; in the data active means max response mostly above about 13%, no sharp cut-off; inactive means mostly below about 14%; further: read at 38.3 µM for the half of the compounds with a filed dose; 0% is about no effect
Sm TGR block = blocks Schistosoma mansoni thioredoxin glutathione reductase. Q962Y6. purified TGR, DTNB reduction, TNB absorbance 405 nm. Potency, µM (highest dose often 114 µM), for inactives: top-dose activity change, negative = inhibition, hits mostly inhibitors. 3% of 360,000 active; active means well fitted inhibition curve with a large enough effect; inconclusive means small, poorly fitted or top-dose-only effect; inactive means no such curve, though single readings can be large or run the other way; further: potency means the concentration at half of the fitted maximal effect; on the % scale 0 is the no-effect control and ±100 the full control effect; nearly all actives have a fitted effect of over 60% in size
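First, TGR (20 nM dispensed) and NADPH were mixed with compound. Second, a 15 min room-temperature incubation followed. Third, further NADPH and then DTNB were added to start the reaction. Finally, TNB absorbance was monitored kinetically.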
Shiga inhibitor = inhibitors of Shiga toxin in Vero cells | Vero cells, Shiga toxin protein synthesis inhibition reporter | inhibition, % at 38.7 µM | 9.2% of 290,000 active | AID 2315; in the data active means inhibition mostly above about 28%, no sharp cut-off; inactive means mostly below about 43%; further: 0% is about no effect
* hit, by the source's call; u = inconclusive; x = no result shown.

SMILES | FMDV antiviral | Cycloheximide cs | Sm TGR block | Shiga inhibitor
COc1cc(OC)cc(C(=O)O/N=C(\N)c2ccccn2)c1 | -1% | 51* | 16% | 116*
COc1ccc(/C=C2/N=C3CCCCCN3C2=O)cc1OC | 22% | 12 | -30% | 11*
COc1cccc(NC(=O)c2ccc(CN3CCN(c4ccccc4)CC3)cc2)c1 | u | 17* | -4% | 27*
CC(=O)CC(=O)Nc1ccc(C(N)=O)cc1 | -11% | -5 | 10% | 12
Cc1cc2nc3c(nc2cc1C)CCCC3 | 21% | 59* | 14% | 108*
C/C(=N\OCC(=O)Nc1ccccc1Br)c1cccs1 | 42% | 28* | 9% | 55*
CCc1ccc(OCC(=O)Nc2cc(-c3ccc(C)cc3)no2)cc1 | -2% | x | -4% | x
O=C(Cc1ccccc1[N+](=O)[O-])NCc1ccc(Cl)cc1 | 68% | 33* | 4% | 22
O=C(c1ccccc1)N1N=C(C(F)(F)F)CC1(O)c1ccccc1 (stereo not given) | -16% | 1 | -1% | x
O=S(=O)(c1ccc(F)cc1)N(CC(O)Cn1c2ccccc2c2ccccc21)c1ccccc1 (stereo not given) | u | x | -2% | x
COc1ccc(N=Cc2c(O)ccc3ccccc23)cc1 | -17% | 12 | u | 25
O=C1N=C(N2CCCCC2)S/C1=C/C1=Cc2ccccc2OC1 | 25% | 37* | u | 76*
O=C(c1ccc2[nH]ccc2c1)N1CCOc2ccc(CN3CCN(c4ccccn4)CC3)cc2C1 | 25µM* | x | x | x
CCc1ccc(-n2nc(CO)c(C(=O)NCCOC)n2)cc1 | 13% | x | 4% | x
O=S(=O)(c1ccccc1)N1CCC2(CC1)CN(c1ncccn1)C2 | -12% | x | x | x
Cc1cccc2nc3c(nc12)CCCC3 | 11% | -2 | -5% | -15
CCOc1cc(/C=N/NC(=O)c2nn(C)cc2Br)ccc1OCc1ccccc1 | -18% | -2 | -10% | 27
Cn1c(N2CCN(c3ccccn3)CC2)nc2c1c(=O)n(Cc1ccccc1Cl)c(=O)n2C | -22% | x | x | x
CCOC(=O)c1c(C)c(-c2ccccc2)n(CC(=O)Nc2cc(OC)cc(OC)c2)c1C | u | x | -31% | x
C/C(=N\O)c1ccc2[nH]ccc2c1 | 46% | 15* | -8% | 38
O=C(C1CCN(Cc2ccccc2)CC1)N1CCCC1 | -14% | 0 | 4% | -6
O=C(/C=C/c1ccco1)NCC(=O)N/N=C/c1ccc(Cl)cc1 | -16% | 8 | 14µM* | 19
COc1cc(-c2nc(-c3ccc(C)nc3OC)no2)cc(OC)c1OC | x | -2 | 3% | -14
COc1ccc(Nc2nc(N)nc(CSC(=S)N3CCCCC3)n2)cc1 | 49% | 48* | 11% | 36*
CCOC(=O)CSc1nc2cc3c(cc2c(=O)n1CCCC(=O)NCc1ccc2c(c1)OCO2)OCO3 | -10% | x | 1% | x
SMILES | FMDV antiviral | Cycloheximide cs | Sm TGR block | Shiga inhibitor
O=C(OCC(=O)c1cccs1)c1ccccc1 | 48% | 31* | 4% | 51
CSc1ccccc1NC(=O)C1CC(c2c(F)cccc2Cl)=NO1 (stereo not given) | 39% | 30* | -26% | 42*
COc1ccccc1NC(=O)c1nn(C)c2c1CS(=O)(=O)c1ccccc1-2 | -14% | x | 2% | x
N#CCSc1nc2c(cc1C#N)CCCCCC2 | -17% | -1 | -3% | 9
CCCCNC(=S)Nc1cccc(S(=O)(=O)NC2=NCCC2)c1 | 50% | x | 40µM* | x
CCCOC(=O)Nc1ccc([As](=O)(O)O)cc1NC(=O)OCCC | -8% | 6 | 13µM* | 2
CC12CCC=CC1C(c1ccc(C(F)(F)F)cc1)N(Cc1ccccc1)C2=O (stereo not given) | x | 0 | x | -14
COC(=O)C1=C(c2ccc(OC(F)(F)F)cc2)C[C@@H]2CC[C@H]1N2C(=O)NCc1ccc(F)cc1 | 0% | x | 5% | x
CCN(Cc1ccccc1)C(=O)/C=C/c1ccccc1[N+](=O)[O-] | 0% | -3 | -7% | 14
Cc1ccc(SCC(=O)NCc2ccccc2)cc1 | 44% | 21* | -11% | 71*
CCOC(=O)c1ccc(NC(=O)CC2C(=O)N(c3ccc(F)cc3)C(=O)N2Cc2ccc(C)cc2)cc1 (stereo not given) | -9% | x | -15% | x
CN(C)/N=C/c1ccc(Sc2ccc([N+](=O)[O-])cc2[N+](=O)[O-])o1 | u | -3 | 28µM* | 13
O=C1CCN(CCc2ccccc2)CCN1[C@H](CSc1ccc(Br)cc1)Cc1ccccc1 | u | -5 | -18% | -5
COC(=O)CN1C(=O)CSc2ccc(S(=O)(=O)Nc3cccc(C)c3)cc21 | 39% | x | -1% | x
COc1ccc(Cl)cc1NC(=O)CSc1nnc2[nH]c(=O)cc(C)n12 | -14% | x | 7% | x
COc1ccc(Cl)cc1NC(=O)C1CCCN(S(=O)(=O)c2ccc3c(c2)CCCC(=O)N3)C1 (stereo not given) | -22% | x | -10% | x
CC(=O)C(Sc1nc(-c2ccccc2Cl)nc2c1c(=O)n(C)c(=O)n2C)C(=O)N(C)C (stereo not given) | -9% | x | 2% | x
Cc1cc(NC(=O)c2noc3c2CCCCC3)no1 | 45% | 29* | 9% | 130*
NC(=O)C1CCN(C2CC(=O)N(Cc3ccc(N4CCCC4=O)cc3)C2=O)CC1 (stereo not given) | 22% | 2 | 35µM* | -18
O=C1NC(=O)[C@]2(Cc3ccccc3N3CCN(c4ccccc4)CC32)C(=O)N1c1ccccc1 (stereo not given in full) | 22% | 25* | -10% | 76*
Cn1c(SCn2nnc3ccccc3c2=O)nc2ccccc2c1=O | x | 0 | -29% | -2
COc1ccc2nc3c(cc2c1)Cn1c-3nc2ccccc2c1=O | x | 15 | x | 27
Cc1c(C(=O)Nc2ccccc2)csc1-c1ccccc1 | -24% | 36* | 0% | 40*
CCOc1ccc(NCc2nc3ccccc3n2CCOc2ccccc2)cc1 | -23% | 38* | 1% | 61*
CC(C)c1nnc(NC(=O)CCc2ccccc2)s1 | 33% | 19* | 7% | 28
SMILES | FMDV antiviral | Cycloheximide cs | Sm TGR block | Shiga inhibitor
Nc1c(C(=O)NCc2ccco2)c2nc3ccccc3nc2n1Cc1ccccc1 | -2% | 6 | 28µM* | 3
CC(=O)Cc1nsc(Nc2ccc3c(c2)OCCO3)n1 | 78% | 82* | -2% | 96*
Cc1cc2ccccc2n1CCNC(=O)c1ccc(Br)cc1 | -7% | x | 2% | x
CCOC(=O)c1ccc(NC(=O)CNC(=O)C2CCCCC2)cc1 | x | -4 | 3% | -11
O=C(Nc1cccc(C(F)(F)F)c1)C1(c2ccccc2)CC1 | -13% | -2 | 0% | -7
COc1cccc(NC(=O)c2cc3ccccc3cc2OC)c1 | 74% | 55* | -10% | 108*
CCOC(=O)c1cnc(-c2cccc(OC)c2)[nH]c1=O | 35% | 15* | 9% | 12
CCc1ccc2nc(SCC(=O)N3CCCCC3)c(C#N)cc2c1 | 5% | x | x | x

Source: PubChem (National Center for Advancing Translational Sciences (NCATS))
